This is an account of results in PMC6212790, “How bacterial xenogeneic silencer rok distinguishes foreign from self DNA in its resident genome”.

Whole data set: some 33,000 sequences, median “e-score” near -0.037, cut for the highest 2% near 0.34. The full list was thinned out, with the highest values kept by preference.

This assay has as its target T1, GST-Rok (full length) (Bacillus subtilis subsp. subtilis str. …, UniProt O34857 1-191).
T1 sequence: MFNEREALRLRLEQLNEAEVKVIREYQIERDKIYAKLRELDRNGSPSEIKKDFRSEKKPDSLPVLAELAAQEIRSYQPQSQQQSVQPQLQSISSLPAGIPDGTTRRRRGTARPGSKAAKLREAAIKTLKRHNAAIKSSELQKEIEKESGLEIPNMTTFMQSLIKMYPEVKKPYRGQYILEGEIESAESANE
As to the kind of experiment: protein binding microarray; Rok is a gene silencer of Bacillus subtilis; high values mean tight binding. The conditions noted are these: protein: recombinant; tags: GST (pTH5325, pDEST15-Magic modified); dsDNA, one strand shown. Summed up: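 Every oligonucleotide joins a 25-mer constant primer to a 35-mer variable part drawn from a de Bruijn sequence of order 10, so each non-palindromic 8-mer appears at least 32 times and each palindromic 8-mer 16 times. The preference for every 8-mer is reported as a unitless, rank-based enrichment score (E-score). This score spans 0.5 for the most favored 8-mer to −0.5 for the most disfavored.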
For ATATTTAG, the binding signal was 0.287 E-score.
For the sequence CACTAGAA, the binding signal is 0.224 E-score.
In the case of CCTAGCGA, the binding signal stood at -0.111 E-score.
As for AGACGCTG, the figure is -0.151 E-score; as for ATAGCAGA, 0.144 E-score.
For AGGTTTAA, the binding signal was 0.00862 E-score.
CTTCGAAA: the binding signal was found to be -0.139 E-score.
As to CAGGACGG, the binding signal is -0.164 E-score.
AAACAGCT: the binding signal was 0.0473 E-score.
For the sequence AAATCTAC, the binding signal turned out to be 0.398 E-score.
Turning to CTCTCTAC, the binding signal came out at 0.0296 E-score.
As for GCCTACAA, the figure is 0.107 E-score.
The value for CATAGAAA was 0.129 E-score.
Regarding AGAAACTG, the binding signal was determined as 0.12 E-score.
In the case of CATATCGA, the binding signal was determined as 0.0224 E-score.
As for ACCTATGG, the figure is -0.177 E-score.
In the case of AGATATTG, the binding signal amounted to 0.196 E-score.
As for TAACTATA, the figure is 0.341 E-score.
The value for ATAACTAA was 0.26 E-score.
Turning to CTAGGTGA, the binding signal was -0.041 E-score.
The value for ACTAGATG was 0.339 E-score.
As for AAGTACAG, the binding signal was 0.272 E-score.
With GGCTTCAA, the binding signal is -0.0517 E-score.
As for TTTAGAAA, the binding signal was 0.183 E-score.
The value for CGAGCCAC was -0.119 E-score; that for AAAGCATT was -0.0355 E-score.
Consider AAGTAGAA, for which the binding signal was 0.305 E-score.
As for AAGTTGAG, the figure is -0.123 E-score; as for AATATGTC, 0.106 E-score.
As for AACTTATA, the figure is 0.403 E-score; as for AACTACAC, 0.335 E-score.
As for CGCATCGC, the figure is -0.115 E-score.
As to GATAACTA, the binding signal amounted to 0.222 E-score.
As to TCTAGTCA, the binding signal stood at 0.183 E-score.
AAATGTAA: the binding signal amounted to 0.389 E-score.
As for TAGCTACA, the figure is 0.37 E-score; as for ACATATAC, 0.289 E-score; as for ATTAACAG, 0.0334 E-score.
The value for AGTTAAGC was -0.0477 E-score.
The value for AATTGTGT was 0.149 E-score; that for AAATACTC was 0.227 E-score; that for CTGCTATA was 0.0937 E-score.
Take AAATAGTG: the binding signal was 0.231 E-score.
The value for AATATCTG was 0.268 E-score.
As for ATGTACAG, the figure is 0.3 E-score; as for CACGCTGA, -0.189 E-score.
As for GCATATAC, the figure is 0.268 E-score; as for AAACCAAA, -0.0651 E-score.
On to ACTAGTGG, for which the binding signal came to 0.00757 E-score.
The value for CGTGCGAG was -0.181 E-score.
For CACTACCG, the binding signal was 0.0654 E-score.
For AGTTACCC, the binding signal is 0.179 E-score.
As for TATTACGA, the binding signal is 0.296 E-score.
The value for GCGACTGA was 0.0748 E-score; that for ACTAAAAA was 0.21 E-score.
As for GAGTAGTA, the figure is 0.311 E-score.
As for GCATGTTA, the figure is 0.0472 E-score.
Take CTGTAGAA: the binding signal was 0.345 E-score.
The value for ATCAATGA was 0.0966 E-score; that for ATCGAAAC was 0.0448 E-score; that for GGTAGCTA was 0.341 E-score.
As for ACTACTAG, the binding signal came to 0.346 E-score.
As for ATTTCTAA, the figure is 0.303 E-score; as for GAACCTAC, 0.15 E-score; as for AAATGTAG, 0.297 E-score.
As for ATTGTTTC, the figure is 0.228 E-score; as for AGTACTAG, 0.385 E-score; as for ATGTATAA, 0.385 E-score.
With ATATTATA, the binding signal amounted to 0.425 E-score.
As to ATTATAGG, the binding signal amounted to 0.285 E-score.
As for ATATGTAC, the figure is 0.345 E-score; as for AAATCTCG, 0.144 E-score; as for CCTCTTAC, -0.169 E-score.
With CAACTTTC, the binding signal is 0.15 E-score.
As for TTATGCAA, the figure is 0.154 E-score; as for CGAGTTTC, 0.0534 E-score.
With GTAGAGAA, the binding signal is 0.189 E-score.
The value for AGACCGTC was -0.193 E-score; that for TGCTACCA was 0.152 E-score; that for ATATTGTG was 0.172 E-score.
The value for CGTAGTAG was 0.204 E-score.
Take ATATATTA: the binding signal stood at 0.467 E-score.
Regarding CTTCTTTC, the binding signal was 0.0125 E-score.
As for ATGCAAAA, the figure is 0.086 E-score; as for CTTATACA, 0.283 E-score; as for CGCTGAGC, -0.0254 E-score.
Consider CTATTTTC, for which the binding signal turned out to be 0.344 E-score.
As for AGCGCAAA, the figure is 0.0549 E-score; as for AGAATCCT, 0.0705 E-score; as for CTACCTAA, 0.22 E-score.
The value for GTGGGTAA was 0.142 E-score; that for ATTATATG was 0.269 E-score.
As for ATTTATTC, the figure is 0.219 E-score; as for ACGCTCCT, -0.000812 E-score.
As to ATAATACG, the binding signal worked out at 0.349 E-score.
Take TATCTACA: the binding signal turned out to be 0.348 E-score.
For ATAAGTGA, the binding signal is 0.123 E-score.
The value for TAGCCCAA was -0.0264 E-score; that for GCTACGTA was 0.298 E-score; that for CGATAGTA was 0.384 E-score.
As for GATATAGA, the figure is 0.228 E-score; as for CCTGTAGA, 0.0279 E-score; as for GCTCCTAC, -0.158 E-score.
Regarding TAAGGTAA, the binding signal was 0.0381 E-score.
For ACTTTCTA, the binding signal was found to be 0.386 E-score.
The value for ACGTTAGA was 0.156 E-score; that for GATCTGAA was -0.0373 E-score.
The value for AAGGAATC was -0.0168 E-score.
ACTATATA: the binding signal was 0.453 E-score.
The value for CAACTATC was 0.192 E-score; that for AAAATACT was 0.416 E-score.
As for ATAGTTAG, the figure is 0.319 E-score; as for ATTGGTAA, 0.265 E-score; as for CTAATATC, 0.255 E-score.
Take AGACTACC: the binding signal came to 0.249 E-score.
Consider ATTATCTG, for which the binding signal was 0.284 E-score.
The value for CTATTATA was 0.366 E-score.
The value for AACTAGTG was 0.39 E-score; that for AGATAGTC was 0.0258 E-score.
In the case of AGCAGAGA, the binding signal was -0.129 E-score.
As for AGACTATC, the figure is 0.0106 E-score; as for AAGTAGAG, 0.104 E-score; as for TTATAAAA, 0.236 E-score.
For CCTAACGA, the binding signal stood at -0.117 E-score.
The value for CCTACTAG was 0.0992 E-score.
On to GTAGTTCA, for which the binding signal was found to be 0.217 E-score.
The value for CAAATTAG was 0.21 E-score; that for AATATGCA was 0.304 E-score.
The value for AGTCCAAA was -0.0624 E-score; that for AGGCTTAA was -0.159 E-score; that for GATCTATA was 0.307 E-score.
As for GATTCTAC, the figure is 0.393 E-score; as for TACTAAAA, 0.434 E-score; as for AATTTATA, 0.435 E-score.
For the sequence ACCTAAAA, the binding signal amounted to 0.306 E-score.
On to AGCGGTAC, for which the binding signal was -0.166 E-score.
As for ACATATTC, the binding signal was 0.27 E-score.
The value for GAAAATAC was 0.351 E-score; that for TCCAGAAA was -0.00865 E-score; that for GAAATACA was 0.184 E-score.
As to ATAATTAA, the binding signal was 0.29 E-score.
As for ATACTAGG, the figure is 0.225 E-score; as for TCAGGACA, -0.136 E-score.
In the case of AAAATAAT, the binding signal was determined as 0.246 E-score.
The value for CTAAGCAG was -0.152 E-score.
As for CTACCATA, the figure is 0.328 E-score; as for AAATTTAG, 0.163 E-score; as for ACATAACT, 0.347 E-score.
As for AAGCCTGA, the figure is -0.131 E-score; as for AAACTACA, 0.408 E-score.
For the sequence CGAAAAGA, the binding signal was determined as 0.00822 E-score.
As for GTCTACCA, the figure is 0.0944 E-score.
Regarding ATATAGAC, the binding signal was 0.0949 E-score.
With ATCGTTTC, the binding signal is 0.14 E-score.
As for AGTAGTGA, the figure is 0.0919 E-score; as for ACTTCGGA, -0.0792 E-score.
As for ATTTCTAC, the figure is 0.408 E-score; as for TATACACA, 0.2 E-score.
As for GCTAGTCA, the figure is -0.0821 E-score; as for CACTACAA, 0.143 E-score.
On to AAAGTCGA, for which the binding signal stood at -0.0163 E-score.
As for CTGTACCA, the binding signal is -0.0416 E-score.
For GACAACTA, the binding signal is 0.333 E-score.
As for ACAGGAGT, the binding signal came to 0.0409 E-score.
The value for CGTACTAC was 0.339 E-score.
With ATTAGTAA, the binding signal was determined as 0.314 E-score.
As for CCTATAGA, the figure is 0.0582 E-score.
Consider GTGACGGA, for which the binding signal was found to be -0.136 E-score.
As for GGAGGTGA, the figure is -0.124 E-score; as for GGTATAAC, 0.313 E-score.
The value for ACTAATTA was 0.438 E-score; that for GAAGAAGA was -0.113 E-score.
